For 16 compounds, Kd results are on record in article PMC5540273 (PLoS ONE, 2017).
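Note: kd values determined as follow-up on hits from a single-replicate KINOMEscan panel screen.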

The first experiment relates to BLK.
The Kd is a measure of binding affinity in units of concentration. On to `COc1cc2nccc(Nc3ccc(NC(=O)c4ccc(C)cc4)c(O)c3)c2cc1OC.Cl` [GW440132], for which the Kd is 230 nM. On the same count and under the same terms, the result for `Cl.NC(=O)c1cccc(Nc2nccc(Nc3ccc(Oc4cccc(Cl)c4)c(Cl)c3)n2)c1` [GW659008] reads 2600 nM. Still for that read-out and setting: the result for `Cc1ccc(C(=O)Nc2ccc(Nc3ccnc4cc(-c5ccccn5)ccc34)cc2O)cc1.Cl` [GW440146] reads 63 nM.

The next experiment concerns BRAF.
On to `CC(=O)Nc1nc2cnc(Nc3cc(NC(=O)c4cccc(CCC#N)c4)ccc3C)nc2s1`, for which the Kd is > 10000 nM. On the same count and under the same terms, the result for `CN(C)CCN(C)C(=O)c1cc(-c2ccncc2)c(-c2ccc(Cl)c(O)c2)o1.Cl.Cl` [SB-710397] reads 45 nM; that for `Cl.O=C(Nc1cccc(-c2nn3ncccc3c2-c2ccnc(Nc3cccnc3)n2)c1)c1c(F)cccc1F` [GSK312879], 62 nM.

Compound `Cc1cccc(-c2nc(-c3ccc(S(C)(=O)=O)cc3)sc2-c2ccnc(NCCc3ccccc3)c2)c1` came in with a Kd of 81 nM.

For `COC(=O)c1c(-c2ccccc2)c2cc(C(=O)O)ccc2c(=O)n1Cc1ccccc1`, the Kd was found to be 50 nM. The same measure, in the same setting: the result for `COC(=O)c1c(-c2ccccc2)c2cc(OC)ccc2c(=O)n1Cc1ccccc1` reads 61 nM.

The test system of the next experiment is BRSK1.
With `Cc1ccc(NC(=O)Nc2cc(C(C)(C)C)nn2-c2ccccc2)cc1` [GSK1014915], the Kd is > 10000 nM. In the case of `Cc1ccc(NC(=O)Nc2cccc(Cl)c2)cc1-c1ccc(C(=O)Nc2ccncc2)cc1` [GSK1398468], the Kd is > 10000 nM.

As for `O=C(Nc1n[nH]c2nc(-c3nccs3)c(Br)cc12)C1CCCC1` [SB-742609], the Kd turned out to be 430 nM.

In the case of `CS(=O)(=O)c1ccc(-c2c(-c3ncn[nH]3)sc(N3CCOCC3)c2C#N)cc1`, the Kd is > 10000 nM.

With `CCn1c(-c2ccccn2)nc2cnccc21` [SB-736398], the equilibrium dissociation constant (Kd) is > 10000 nM. `O=C(Nc1n[nH]c2nc(-c3nccs3)c(Br)cc12)C1CC1` [SB-742251]: the Kd was determined as 230 nM. In other words, the sub-micromolar range.

In the next experiment the test system is BRSK2.
Take `COc1ccccc1CNC(=O)c1cc(C(=O)c2ccccc2C)c[nH]1` [GSK364507]: the Kd was > 10000 nM. For the compound `O=C(Nc1n[nH]c2nc(-c3nccs3)c(Br)cc12)C1CCCC1` [SB-742609], the Kd was 330 nM. This counts as sub-micromolar.

`O=C(Nc1n[nH]c2nc(-c3nccs3)c(Br)cc12)C1CC1` [SB-742251] returned a Kd of 140 nM. Against the preceding compound, the Kd is about 2.4-fold lower.
